# Compound activity as filed in PubChem BioAssay.
# TDP1 cell noCPT = qHTS for Inhibitors of human tyrosyl-DNA phosphodiesterase 1 (TDP1): qHTS in cells in absence of CPT; Potency, µM (series often up to 46.2 µM), hits mostly inhibitors; actives 15% (n = 420,000); AID 686978, 2013; DT40 Tdp1-/- hTDP1 cells, no CPT, ATP luminescence, 48 h; also: nearly all actives have a fitted effect of over 55% in size
#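 Cells were dispensed at 400 per well, compounds added by pin tool, plates incubated ≥48 hr at 37 °C, then CellTiter-Glo added for 30 min at room temperature before luminescence reading. Line: DT40 Tdp1-/- complemented with hTDP1; camptothecin omitted.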
# S-ASM inh = Inhibitors of Secretory Acid Sphingomyelinase (S-ASM): qHTS. placental ASM, HMU-PC fluorogenic substrate, 60 min. Potency, µM (doses to about 57.5 µM), hits mostly inhibitors. actives 0.006% (n = 340,000)
# Target sequence (P17405 47-631 limits assumed): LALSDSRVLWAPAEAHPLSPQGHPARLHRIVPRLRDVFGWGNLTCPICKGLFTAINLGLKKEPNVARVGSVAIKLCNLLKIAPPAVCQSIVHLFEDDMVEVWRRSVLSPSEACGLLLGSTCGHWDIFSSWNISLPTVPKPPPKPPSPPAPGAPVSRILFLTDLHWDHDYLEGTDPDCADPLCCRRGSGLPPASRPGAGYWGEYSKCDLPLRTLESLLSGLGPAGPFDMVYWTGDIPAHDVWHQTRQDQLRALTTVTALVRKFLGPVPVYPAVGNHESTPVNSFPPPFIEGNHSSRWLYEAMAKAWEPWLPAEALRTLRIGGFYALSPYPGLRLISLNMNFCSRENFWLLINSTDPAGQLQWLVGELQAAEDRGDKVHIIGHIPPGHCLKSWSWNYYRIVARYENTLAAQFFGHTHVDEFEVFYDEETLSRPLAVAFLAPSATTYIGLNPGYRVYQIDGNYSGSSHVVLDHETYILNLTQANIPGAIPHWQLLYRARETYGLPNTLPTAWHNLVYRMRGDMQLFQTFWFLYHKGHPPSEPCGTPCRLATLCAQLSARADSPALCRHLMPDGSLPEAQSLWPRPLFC
#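 Fluorescence read-out (Ex 386 nm, Em 447 nm) after stopping the reaction at pH 10. Enzyme: ASM from human placenta; substrate HMU-PC0, 9 uM final; 60 min, 37 °C. Compound preincubation 10 min, ambient temperature.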
# IL1B secr inh = qHTS for Inhibitors of Inflammasome Signaling: IL-1-beta AlphaLISA Primary Screen; THP-1 LPS/ATP IL-1B secretion, AlphaLISA, 16 h; active compounds read low; activity change, % at 57.5 µM; actives 4.7% (n = 360,000); AID 743279, 2014; in the data active = activity change below about -50%; inconclusive = mostly about -30% to -49%
#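 Secreted IL-1B measured by AlphaLISA bead assay after 16 h compound exposure of THP-1 cells; compounds (final up to 57.5 uM) added 1 h before LPS (250 ng/mL) and ATP (1.25 mM) stimulation; lower signal means less secretion.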
# TDP1 cell CPT = qHTS for Inhibitors of human tyrosyl-DNA phosphodiesterase 1 (TDP1): qHTS in cells in presence of CPT; actives 12% (n = 420,000); AID 686979, 2013; chicken DT40 Tdp1-/-;hTDP1 cells + 20 nM CPT, ATP luminescence, 48 h; Potency, µM (series often up to 46.2 µM), hits mostly inhibitors; also: nearly all actives have a fitted effect of over 55% in size
#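 Chicken DT40 Tdp1-/- cells complemented with human TDP1, 400 cells/well, exposed to compounds plus 20 nM camptothecin for at least 48 h at 37 C; viability read as ATP content by CellTiter-Glo luminescence.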
# HepG2 viability = qHTS for Inhibitors of TGF-b: Cytotox Counterscreen | HepG2 CAGA-GFP viability, ATP luminescence, 18 h | actives 0.76% (n = 410,000) | Potency, µM (titrated, usually from 46.1 µM), usual class: cytotoxic
#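 CellTiter-Glo luminescence gave cytotoxicity after 18 hours at 37 degrees C. The cells were HepG2 CAGA-GFP in 1% FBS DMEM, stimulated with 500 pg/mL TGF-beta after compound addition. %Activity was normalised to no-cell wells (complete cell-killing) and DMSO (no toxicity), and curves were fitted and classified.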
# TGFb SMAD3 inh = qHTS for Inhibitors of TGF-b. HepG2 CAGA-GFP TGF-b/SMAD3 reporter, GFP fluorescence, 18 h; TGF-beta stimulated, 500 pg/mL final. AID 588855, 2011. Potency, µM (highest dose often 46.1 µM), usual class: inhibitors. actives 1.2% (n = 410,000); also: nearly all actives have a fitted effect of over 65% in size
#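 Inhibition of TGF-beta-driven CAGA-GFP reporter expression in HEPG2 cells is measured by cellular GFP fluorescence after 18 h stimulation with 500 pg/mL recombinant TGF-beta in 1% FBS medium at 37 degrees C.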
# A number is an active result; i = inactive; ? = inconclusive; nt = no result shown. Compounds with a hit are over-represented: about 19% of the library has one in this group of screens. Unless noted, calls follow the shape of the dose curve; as a rule, active = well fitted curve in the direction sought with a large enough effect; inconclusive = small, poorly fitted or top-dose-only effect, or another doubt; inactive = no such curve, though single readings can be large; an effect the other way counts as inactive or inconclusive.
SMILES,TDP1 cell noCPT,S-ASM inh,IL1B secr inh,TDP1 cell CPT,HepG2 viability,TGFb SMAD3 inh
COc1cc(C=O)ccc1O,i,nt,nt,i,nt,nt
CNC(=S)NNC(=O)c1ccccc1Cl,i,i,i,i,i,i
CCc1nn2c(=O)cc(COc3cccc(NC(=O)c4ccco4)c3)nc2s1,?,i,i,21µM,i,i
COc1cccc(CC(=O)NNC(=O)CN(C)S(=O)(=O)c2ccc(C)cc2)c1,i,i,i,i,i,i
CN1/C(=C\C(=O)COC(=O)c2ccc(O)c(O)c2)C(C)(C)c2ccccc21,6.51µM,i,i,6.51µM,i,?
COc1ccccc1CNC(=O)CCC1N=C2c3ccccc3N=C(SCC(=O)Nc3ccc(F)cc3)N2C1=O (configuration not stated),i,nt,nt,i,i,i
CCc1nc(N(CC)CC)c2oc3ccccc3c2n1,i,i,i,i,i,i
COc1ccccc1C(=O)NNC(=O)Cc1ccccc1,i,i,i,i,i,i
COc1ccccc1/C=N/NC(=O)c1ccc2c(c1)OCO2,i,i,i,i,i,i
C[C@@H]1CN([C@@H](C)CO)C(=O)CCCn2nncc2CO[C@H]1CN(C)Cc1ccncc1,i,nt,i,i,i,i
OCC1(Cc2ccc(F)cc2)CCCN(CCCC(F)(F)F)C1 (configuration not stated),i,i,i,i,i,i
Cc1ccc(CCNC(=O)c2ccc(CS(=O)(=O)Cc3ccccc3F)o2)cc1,16µM,i,i,?,i,i
CNC(=O)CN1C(=O)CSc2ncccc21,i,i,i,i,i,i
CCOC(=O)N1CCC(NC(=O)Cc2ccccc2)CC1,i,i,i,i,i,i
CCc1nc2ccc(C(=O)Nc3cccc(OCC(=O)N(C)C)c3)cn2c1N(C)Cc1ccc(N(C)C)cc1,?,nt,i,?,i,i
Cn1c(N)c(C(=O)CSc2ccc3c(c2)OCCO3)c(=O)n(C)c1=O,18µM,i,i,18µM,i,i
COc1ccc(Cc2cnc(N)nc2N)cc1OC,?,nt,nt,?,i,i
COc1cccc(C(C)(O)c2nc(-c3cccc(C#N)c3)cs2)c1 (configuration not stated),13µM,nt,i,18µM,i,i
O=C(c1ccc(F)cc1Cl)N(c1ccccn1)C1CCCCC1,14.6µM,i,i,18.4µM,i,?
COc1ccccc1NC(=O)c1ccc(SCC(=O)NCc2ccccc2Cl)c([N+](=O)[O-])c1,?,nt,i,?,i,i
COc1ccc(F)cc1S(=O)(=O)Nc1ccc2c(c1)CCCN2C(=O)c1cccs1,18µM,nt,nt,?,i,?
CCC1C(=O)C(CC)C(c2ccccc2)NC1c1ccccc1 (configuration not stated),i,i,i,i,i,i
O=C1CCCC2=C1C(c1ccc(O)c(Br)c1)C1=C(CCCC1=O)N2c1ccccc1,23µM,i,i,?,i,i
Cc1nnc(N/N=C/C(C)c2ccccc2)[nH]c1=O (configuration not stated),i,i,-100,i,i,i
Cc1c(CCC(C)C)c(=O)n2c([nH]c3ccccc32)c1C#N,5.8µM,i,i,?,i,i
SMILES,TDP1 cell noCPT,S-ASM inh,IL1B secr inh,TDP1 cell CPT,HepG2 viability,TGFb SMAD3 inh
CCN(C(=O)c1cc2c(Cl)nc3ccc(C)cc3c2s1)c1cc(OC)ccc1OC,15µM,nt,nt,?,i,i
COc1ccc(Cl)cc1CC=NNC(=O)c1ccncc1,12µM,i,i,9.2µM,i,?
Cc1ccc(OCCSc2ncccn2)c(C)c1,i,i,i,i,i,i
CCOCCC(=O)Nc1ccc2c(c1)c(=O)n(C)n2Cc1cccc(C(F)(F)F)c1,i,nt,i,i,i,i
CCOC(=O)c1sc(-c2cccc(C(F)(F)F)c2)nc1O,20.6µM,i,i,?,i,i
CCSc1nc2sc3c(c2c(=O)n1-c1ccc(C)cc1)CCCC3,8.2µM,nt,nt,?,i,i
O=C(CCN1C(=O)/C(=C/c2ccccc2F)SC1=S)NCCCN1CCOCC1,?,i,-96.6,?,i,i
COc1cccc(Cn2c(CNS(=O)(=O)c3ccc(F)c(Cl)c3)nc3cccnc32)c1,10.3µM,nt,nt,?,i,?
Cc1cc(=O)[nH]c(Nc2ccccc2C)n1,i,i,i,i,i,i
Brc1ccc2nc(-c3ccco3)c(Cc3ccccc3)n2c1,?,nt,i,?,i,?
COc1ccc(C2C(C(=O)Nc3ccccc3)=C(C)Nc3nc(-c4ccccc4)nn32)c(OC)c1 (configuration not stated),?,nt,nt,16µM,i,?
CCOC(=O)c1c(NC(=O)CSc2nc3c(c(=O)n(C)c(=O)n3C)n2C(C)C)sc(C)c1C,i,i,i,i,i,i
Cc1ccc(C(=O)NNC(=O)c2ccccc2O)cc1S(=O)(=O)N1CCCCC1,?,i,i,16.4µM,i,i
CCOc1ccc(CCNC(=O)c2c3c(nc4ccccc24)C(=O)N(C2CCCCC2)C3)cc1,21µM,nt,nt,16µM,i,i
COc1ccc(CNC(=O)CCCn2c(=O)c3cccn3c3ccc(F)cc32)cc1OC,18.4µM,nt,nt,18.4µM,i,i
CCN(CC)c1nc2c(S(=O)(=O)c3ccc(C)cc3)nnn2c2ccsc12,i,nt,nt,i,i,i
